Screens (PubChem BioAssay)
Sm TGR block – qHTS Assay for the Inhibitors of Schistosoma Mansoni Peroxiredoxins; Schistosoma mansoni thioredoxin glutathione reductase (TGR), Q962Y6; purified TGR, DTNB reduction, TNB absorbance 405 nm; Potency, µM (series often up to 114 µM), actives largely listed as inhibitors; actives 3% (n = 360,000); AID 485364, 2010; note: nearly all actives have a fitted effect of over 60% in size
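Kinetic colorimetric format: TGR-catalysed, NADPH-driven DTNB reduction monitored via TNB absorbance. Enzyme dispensed at 20 nM; compound exposure 15 min at room temperature before reaction start.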
AMA1-RON2 inh – qHTS for Inhibitors of AMA1-RON; Towards Development of Antimalarial Drug Lead: Primary Screen; Plasmodium falciparum AMA1 (3D7) - RON2 peptide interaction; AlphaScreen AMA1-biotinylated RON2 peptide binding; Potency, µM (titrated, usually from 58.2 µM), hits mostly inhibitors; actives 0.2% (n = 360,000); note: nearly all actives have a fitted effect of over 45% in size
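AMA1 (3D7) with his tag at 25 nM final met compounds first, then biotinylated RON2 peptide at 25 nM; detection used donor plus acceptor beads, 10 µg/mL apiece, read by AlphaScreen after 30 min at room temperature.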
FMDV inh – High Throughput Screening for Foot and Mouth Disease Virus Antivirals. FMDV antiviral cell-based qHTS. Potency, µM (titrated, usually from 57.9 µM), most hits filed as inhibitors. actives 1.2% (n = 410,000). AID 1159524, 2015; calls by dose curve; tested in HEK293T cells; note: read-out not given here; nearly all actives have a fitted effect of over 45% in size
AmpC inh no detg – qHTS Inhibitors of AmpC Beta-Lactamase (assay without detergent); P00811; AmpC nitrocefin hydrolysis, absorbance 480 nm, 0.0001% Triton; Potency, µM (top dose mostly 57.1 µM), actives largely listed as inhibitors; actives 0.52% (n = 330,000); AID 485341, 2010; note: nearly all actives have a fitted effect of over 20% in size
Target sequence (P00811 whole entry, looked up): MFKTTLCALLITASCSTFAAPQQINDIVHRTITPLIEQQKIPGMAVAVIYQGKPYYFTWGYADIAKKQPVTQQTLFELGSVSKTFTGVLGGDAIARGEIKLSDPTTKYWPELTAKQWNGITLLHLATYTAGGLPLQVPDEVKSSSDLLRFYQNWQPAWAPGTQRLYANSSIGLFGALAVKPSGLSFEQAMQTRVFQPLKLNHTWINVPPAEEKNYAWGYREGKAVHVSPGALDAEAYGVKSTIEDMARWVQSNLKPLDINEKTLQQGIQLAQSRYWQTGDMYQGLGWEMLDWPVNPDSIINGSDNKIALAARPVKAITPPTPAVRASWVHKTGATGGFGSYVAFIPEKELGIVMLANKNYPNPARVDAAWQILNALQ
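AmpC (5.3 nM in the dispensed reagent) in 20 mM phosphate pH 7.0 with 0.01% (detergent screen) or 0.0001% Triton X-100 was preincubated with compounds for 15 min at room temperature. Nitrocefin was then added from an 800 uM solution, and hydrolysis was followed at 480 nm.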
AmpC detergent – qHTS Inhibitors of AmpC Beta-Lactamase (assay with detergent) | P00811 | AmpC hydrolysis of nitrocefin, absorbance 480 nm, 0.01% Triton | Potency, µM (series often up to 114 µM), hits mostly inhibitors | actives 0.041% (n = 370,000) | AID 485294, 2010; note: nearly all actives have a fitted effect of over 25% in size
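20 mM phosphate pH 7.0 + 0.01% (detergent screen) or 0.0001% Triton X-100; 5.3 nM AmpC reagent; cpd preinc 15 min RT; nitrocefin (800 uM stock) to start; A480 q20 s × 4 min; Activity was normalised to no-enzyme and no-compound control wells.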
Each line names hits and unclear results; the compound was inactive in the other large screens. Rows were chosen to be rich in hits. Some 4.1% of all compounds tested hit in one or more screens of this group. Unless noted, calls come from the whole dose curve; as a rule, active = well fitted curve in the direction sought with a large enough effect; inconclusive = small, poorly fitted or top-dose-only effect, or another doubt; inactive = no such curve, though single readings can be large; an effect the other way counts as inactive or inconclusive.

COc1cc(C=C2CN(C)C(=O)C2=O)ccc1O	AMA1-RON2 inh inconclusive (no result: Sm TGR block, AmpC inh no detg, AmpC detergent)
COc1ccccc1CNC(=O)CN1C(=O)CSc2ccc(S(=O)(=O)N3CCCCC3)cc21	none (no result: AMA1-RON2 inh, AmpC inh no detg)
CCOc1ccc(CNC(=O)c2cc3ccccn3n2)cc1OC	none (no result: AMA1-RON2 inh, AmpC inh no detg)
CC(=O)N1CCN(c2ccnc3cc(Cl)ccc23)CC1	none
Cc1ccc(S(=O)(=O)N2CCc3cc(C(=O)N(C)Cc4ccccc4)ccc32)cc1	none (no result: AMA1-RON2 inh, AmpC inh no detg)
Cc1ccc(NC(=O)Cn2c(=O)c3ccc(Cl)cc3n3nncc23)cc1	none (no result: AMA1-RON2 inh, AmpC inh no detg)
Cc1oc(-c2ccc(Cl)cc2)cc1-c1nn2c(-c3ccoc3C)nnc2s1	Sm TGR block 22.4µM
CC1=NN(c2ccccc2)C(=O)/C1=C/N(C)C	FMDV inh inconclusive
CCC1(C2CCN(Cc3cccc(Cl)c3)CC2)NC(=O)N(CC2COc3ccccc3O2)C1=O (centres undefined)	none (no result: Sm TGR block, AMA1-RON2 inh, AmpC inh no detg, AmpC detergent)
Cc1cc(O)c(C(=O)/C=C/c2ccc(C(C)C)cc2)c(=O)o1	AmpC inh no detg 12.6µM
O=C(c1ccc(-c2ccc([N+](=O)[O-])cc2)o1)N1CCCCC1	Sm TGR block 44.7µM
Cc1ccc(Cn2ccnc2SCC(=O)Nc2ccccc2C(F)(F)F)cc1	none (no result: AMA1-RON2 inh, AmpC inh no detg)
c1coc(-c2ccccc2CN2CCOc3ccc(CN4CCOCC4)cc3C2)c1	none (no result: Sm TGR block, AMA1-RON2 inh, AmpC inh no detg, AmpC detergent)
CCc1nnc(NC(=O)c2nc(S(=O)(=O)Cc3ccccc3)ncc2Cl)s1	Sm TGR block 32µM
CN(C)c1ccc(C(c2nnnn2CCOC(=O)Nc2ccc(Cl)cc2)N2CCOCC2)cc1 (centres undefined)	Sm TGR block 25µM, AMA1-RON2 inh inconclusive
CC(C)(C)C(=O)/C(=C/c1ccc(Cl)cc1)n1cncn1	Sm TGR block inconclusive, FMDV inh 15.8µM
Cc1ccc(S(=O)(=O)C(CNC(=O)COc2ccccc2)c2ccco2)cc1 (centres undefined)	Sm TGR block inconclusive (no result: AMA1-RON2 inh, AmpC inh no detg)
COc1cccc(-c2nn3c(=O)cc(CN4CCN(S(=O)(=O)c5ccc(C)cc5)CC4)nc3s2)c1	none (no result: AMA1-RON2 inh, AmpC inh no detg)
Cc1ccc(S(=O)(=O)N(C)C)cc1NC(=O)C(C)N(C)Cc1sccc1C (centres undefined)	FMDV inh 16µM
c1ccc(CCNc2ccnc3cc4ccccc4cc23)cc1	FMDV inh 14µM, AmpC inh no detg 18µM
O=C(Cn1c(SCc2cccc(F)c2)nc2cccnc21)Nc1ccc(F)c(Cl)c1	none (no result: AMA1-RON2 inh, AmpC inh no detg)
COc1ccc2c(c1)-c1c(ssc1=S)C(C)(C)N2	AMA1-RON2 inh 30µM, AmpC detergent inconclusive (no result: FMDV inh)
COc1cc(-c2ccno2)ccc1S(=O)(=O)N1CCN(c2cccc(Cl)c2)CC1	none (no result: AMA1-RON2 inh, AmpC inh no detg)
Cc1cc(=O)oc(C)c1C(=O)NCCCN1CCN(c2ccccc2F)CC1	Sm TGR block 35µM
O=C(CC(c1ccco1)S(=O)(=O)c1ccccc1)c1ccc(F)cc1 (centres undefined)	Sm TGR block 1.6µM
CN1CCN(C(=O)Nc2ccccc2CC[N+](=O)[O-])CC1	Sm TGR block 31.6µM
O=C(CNc1cccc(F)c1)Nc1cccc(S(=O)(=O)N2CCCCC2)c1	none
Cc1nc2scc(-c3ccccc3)c2c(=O)n1N	none
CCOc1cccc(/C(O)=C2/C(=O)C(=O)N(Cc3ccco3)C2c2ccncc2)c1 (centres undefined)	Sm TGR block inconclusive
Clc1ccc(/C=N/Nc2nnc(Cl)c3ccccc23)cc1	AmpC detergent inconclusive (no result: FMDV inh)
CCOC(=O)C1=C(C)NC(=O)/C1=C\N(C)C	Sm TGR block 20µM
Cc1ccccc1NC(=O)C1CC(=O)n2ncnc2N1 (centres undefined)	Sm TGR block 35µM
CCOc1cc(/C=C2\CN(C)C/C(=C\c3ccc(O)c(OCC)c3)C2=O)ccc1O	Sm TGR block 12.6µM, FMDV inh 17.8µM
COc1cc(OC)c(C(=O)/C=C/c2ccccc2)c(O)c1O	Sm TGR block inconclusive, FMDV inh 25.1µM
CN(C(=O)CC1C(=O)NCCN1Cc1ccoc1)C1CCOCC1 (centres undefined)	none
CN1CCc2cc(O)cc3c2[C@H]1Cc1ccc(O)c(O)c1-3	AMA1-RON2 inh 10µM (no result: Sm TGR block, AmpC inh no detg, AmpC detergent)
CCOC(=O)c1c(C)n(-c2ccccc2)c2ccc(OC(=O)c3ccccc3NC(=O)C(C)C)cc12	FMDV inh 31.6µM (no result: AMA1-RON2 inh, AmpC inh no detg)
Cn1c(=O)cc(OCCCC(=O)NCc2ccco2)c2ccccc21	Sm TGR block 40µM
CC(C)c1c(C(=O)N2CCCCC2c2cccnc2)cnn1-c1nccc(-c2cccs2)n1 (centres undefined)	none (no result: Sm TGR block, AMA1-RON2 inh, AmpC inh no detg, AmpC detergent)
COc1ccc(CC(=O)N2CCc3cc(OC)c(OC)cc3C2COc2ccc(F)cc2)cc1OC (centres undefined)	FMDV inh 25µM (no result: AMA1-RON2 inh, AmpC inh no detg)
COC(=O)C1=C(C)N(CCc2ccccc2)C(=O)/C1=C\c1ccco1	Sm TGR block 45µM, AMA1-RON2 inh inconclusive
COc1ccc(C(C[N+](=O)[O-])c2c(C)[nH]n(-c3ccccc3)c2=O)cc1 (centres undefined)	Sm TGR block 17.8µM
Cc1cc(C)cc(OCC(=O)Nc2ccc3c(c2)OCO3)c1	AMA1-RON2 inh 10µM
Cc1nc(-c2ccccc2)sc1CCNC(=O)c1ccco1	none (no result: AMA1-RON2 inh, AmpC inh no detg)
O=C(NC1=NCCS1)C1COc2ccccc2O1 (centres undefined)	FMDV inh 10µM
CC(=O)N/C(=C\c1ccccc1)C(=O)OCC(=O)NC1CCCC1	none
O=C(O)CCCCC1CCSS1 (centres undefined)	AmpC inh no detg 15.8µM, AmpC detergent 50.1µM
CCCCn1c(N2CCC(Cc3ccccc3)CC2)nc2c1c(=O)[nH]c(=O)n2C	FMDV inh 28µM
CC(=O)c1cc(CN2CCCCC2)cc(OC(C)C)c1	none
Cc1c(C(=O)NCCCc2ccncc2)cnn1-c1ncc2c(n1)-c1ccccc1CC2	none (no result: Sm TGR block, AMA1-RON2 inh, AmpC inh no detg, AmpC detergent)
CC12CCC(C(=O)N(CSC(=S)N/N=C\c3ccccc3Cl)C1=O)C2(C)C (centres undefined)	none
O=C(CNc1cccc2ccccc12)N/N=C/C=C/c1ccco1	none
COc1ccccc1OCc1ccc(C(=O)Nc2ccccc2)cc1	none
COc1ccc(-n2c(-c3ccco3)nc3c(cnn3-c3ccc(Cl)cc3)c2=O)cc1	none (no result: AMA1-RON2 inh, AmpC inh no detg)
CCc1c(C)c2cc3c(c(C)c2oc1=O)OCN(CCc1ccccc1F)C3	Sm TGR block inconclusive (no result: AMA1-RON2 inh, AmpC inh no detg)
